# Rows were chosen to be rich in hits. Some 2.4% of all compounds tested hit in one or more screens of this group.
# POLI inh: qHTS for Inhibitors of Polymerase Iota. DNA polymerase iota (Homo sapiens), Q9UNA4. Pol iota fluorescent replication assay, 10 min. Potency, µM (series often up to 115 µM), without a hit: top-dose activity, negative = inhibition, hits mostly inhibitors. 390,000 compounds, 1% hits. AID 588590, 2011
#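 Pol iota at 10 nM preincubated 15 min with compounds at room temperature; reaction started with fluorescent substrate, 50 nM final. Fluorescence read kinetically at 0 and 10 min; buffer-only wells as negative control.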
# POLK inh: qHTS for Inhibitors of Polymerase Kappa; purified Pol kappa, fluorescent DNA synthesis assay, 10 min; 400,000 compounds, 0.53% hits; DNA polymerase kappa (Homo sapiens), Q9UBT6; Potency, µM (titrated, usually from 107 µM), without a hit: at the top dose activity, negative = inhibition, hits mostly inhibitors; further: on the % scale 0 is the no-effect control and ±100 the full control effect
#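 Readout: fluorescence, taken kinetically at 0 and 10 min. Conditions: 10 nM Pol kappa, 15 min RT compound preincubation, 50 nM substrate final. Controls: enzyme-free buffer wells.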
# POLB inh: qHTS Assay for Inhibitors of DNA Polymerase Beta; Pol beta primer extension/strand displacement, fluorescence kinetic; Potency, µM (top dose mostly 114 µM), for the others: top-dose activity change, negative = inhibition, usual class: inhibitors; 340,000 compounds, 1.3% hits; AID 485314, 2010; further: on the % scale 0 is the no-effect control and ±100 the full control effect
#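 Kinetic readout of DNA synthesis with strand displacement by Pol beta. Compound and 10 nM enzyme sit 15 min at room temperature; 50 nM substrate starts the reaction, read immediately and at 10 min.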
# FEN1 inh: qHTS Assay for the Inhibitors of Human Flap endonuclease 1 (FEN1); 390,000 compounds, 0.35% hits; Potency, µM (highest dose often 114 µM), for the others: top-dose activity change, negative = inhibition, most hits filed as inhibitors; Recombinant FEN1 flap cleavage, fluorescence, 15 min; further: on the % scale 0 is the no-effect control and ±100 the full control effect; nearly all actives have a fitted effect of over 65% in size
#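 With each library titrated from low to high concentration, compounds met 10 nM FEN1 for 15 min at room temperature before 50 nM substrate was added; readings at 0 and 15 min fed four-parameter Hill curve fits.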
# WRN inhibitor: qHTS for Inhibitors of WRN Helicase. WRN helicase unwinding, fluorescent forked duplex, kinetic. 360,000 compounds, 0.46% hits. Bifunctional 3'-5' exonuclease/ATP-dependent helicase WRN (Homo sapiens), Q14191. AID 651768, 2012. Potency, µM (top dose mostly 114 µM), inactives show at the highest dose activity change, negative = inhibition, most hits filed as inhibitors; further: on the % scale 0 is the no-effect control and ±100 the full control effect; nearly all actives have a fitted effect of over 55% in size
# Target sequence (Q14191 whole entry, looked up): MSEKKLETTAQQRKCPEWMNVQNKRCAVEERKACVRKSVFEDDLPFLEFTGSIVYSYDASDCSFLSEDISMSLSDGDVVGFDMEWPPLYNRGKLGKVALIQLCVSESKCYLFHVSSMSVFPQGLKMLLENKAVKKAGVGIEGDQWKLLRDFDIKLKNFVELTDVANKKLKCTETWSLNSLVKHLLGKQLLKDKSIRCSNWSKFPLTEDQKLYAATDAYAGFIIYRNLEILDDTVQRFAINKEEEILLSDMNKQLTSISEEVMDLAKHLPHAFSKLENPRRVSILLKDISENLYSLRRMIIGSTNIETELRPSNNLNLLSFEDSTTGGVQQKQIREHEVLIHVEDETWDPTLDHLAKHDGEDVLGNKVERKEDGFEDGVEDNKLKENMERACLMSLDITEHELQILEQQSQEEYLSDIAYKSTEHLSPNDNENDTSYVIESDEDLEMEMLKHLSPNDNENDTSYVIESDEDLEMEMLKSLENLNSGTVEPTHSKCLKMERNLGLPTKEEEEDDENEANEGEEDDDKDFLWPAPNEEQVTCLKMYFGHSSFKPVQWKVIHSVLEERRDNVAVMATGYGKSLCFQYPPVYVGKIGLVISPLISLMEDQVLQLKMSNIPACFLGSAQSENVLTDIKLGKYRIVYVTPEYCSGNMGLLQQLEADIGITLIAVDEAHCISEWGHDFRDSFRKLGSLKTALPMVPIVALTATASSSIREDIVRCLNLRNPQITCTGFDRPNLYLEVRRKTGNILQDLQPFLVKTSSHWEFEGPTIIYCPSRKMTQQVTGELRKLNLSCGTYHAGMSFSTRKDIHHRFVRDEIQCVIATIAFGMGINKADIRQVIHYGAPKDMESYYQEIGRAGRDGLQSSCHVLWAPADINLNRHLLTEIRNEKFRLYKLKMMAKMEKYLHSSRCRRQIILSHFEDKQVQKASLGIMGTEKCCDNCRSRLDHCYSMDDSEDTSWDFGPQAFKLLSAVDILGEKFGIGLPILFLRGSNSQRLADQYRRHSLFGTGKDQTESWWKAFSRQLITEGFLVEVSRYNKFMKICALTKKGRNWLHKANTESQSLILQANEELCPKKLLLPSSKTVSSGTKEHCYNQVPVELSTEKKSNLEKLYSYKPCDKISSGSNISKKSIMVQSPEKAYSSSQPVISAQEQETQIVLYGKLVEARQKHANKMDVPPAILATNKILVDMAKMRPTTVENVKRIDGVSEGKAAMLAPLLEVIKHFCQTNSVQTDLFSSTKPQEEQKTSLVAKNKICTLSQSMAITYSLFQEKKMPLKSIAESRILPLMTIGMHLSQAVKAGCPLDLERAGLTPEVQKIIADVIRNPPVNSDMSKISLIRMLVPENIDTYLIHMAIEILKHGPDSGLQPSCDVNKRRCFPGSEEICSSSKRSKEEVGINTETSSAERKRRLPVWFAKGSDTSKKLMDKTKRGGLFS
#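 Kinetic fluorescence helicase assay: unwinding of a quenched forked DNA duplex (100 nM final) with 2 mM ATP final raises red fluorescence (525/598 nm). Compounds sat 15 min at room temperature with 20 nM WRN beforehand.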
# Pol eta inh: qHTS for Inhibitors of Polymerase Eta. DNA polymerase eta (Homo sapiens), Q9Y253. recombinant Pol eta, fluorescent DNA replication assay. Potency, µM (top dose mostly 114 µM), for inactives: at the highest dose activity change, negative = inhibition, usual class: inhibitors. 390,000 compounds, 1.2% hits; further: on the % scale 0 is the no-effect control and ±100 the full control effect
#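 Fluorescent replication assay: 50 nM final substrate added after a 15 min room-temperature compound preincubation with 10 nM enzyme. Signal taken at 0 min and again at 10 min.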
# An asterisk follows results filed as active; ? = inconclusive; · = no result shown; ! = a repeat was not active; [ ] = another dose, or the depositor's remark. The call rests on the fitted dose curve; in most records, active means well fitted curve in the direction sought with a large enough effect; inconclusive means small, poorly fitted or top-dose-only effect, or another doubt; inactive means no such curve, though single readings can be large; an effect the other way counts as inactive or inconclusive. Potency means the concentration at half of the fitted maximal effect.
SMILES,POLI inh,POLK inh,POLB inh,FEN1 inh,WRN inhibitor,Pol eta inh
Cc1ccccc1C(=O)Nc1cccc(OCc2cc(=O)n3c4c(sc3n2)CCCC4)c1,18%,-18%,12%,12%,·,-9%
Cc1ccc(NC(=O)CN(C)C(=O)c2ccc(OCc3cn4ccccc4n3)cc2)cc1,?,-38%,·,16%,0%[11.6 µM],-14%
Cc1cccn2c(=O)c3cc(C(=O)NCCc4ccc(S(N)(=O)=O)cc4)n(C)c3nc12,-27%,-31%,?,-2%,·,79µM*
COc1cccc(/C=N/Nc2nc(Nc3ccc([N+](=O)[O-])cc3)nc(N3CCCC3)n2)c1O,?,14µM*,?,-25%,50µM*,22µM*
COc1cc(OC)cc(N2C(=O)CC(N3CCC(C(=O)N4CCCCC4)CC3)C2=O)c1 (stereo unspecified),?,-41%,20µM*,-1%,-16%,?
Cc1nc2c(c(=O)n1Cc1ccccc1Cl)c1nc3ccccc3nc1n2Cc1ccco1,·,·,20µM*,·,·,·
Cc1cc2ccccc2c[n+]1C,31%,-2%,·,13%,·,·
O=C(CSc1ccccn1)Nc1ccc2ccccc2c1,·,·,-14%,·,·,·
N=C(N)SCc1cccc2c(=O)cc(-c3ccccc3)oc12,-25%,-19%,·,50µM*,·,·
O=c1c2oc3ccccc3c2n(Cc2ccccc2F)c(=O)n1Cc1ccccc1,18%,-12%,14%,13%,·,0%
CC1=Nc2ccccc2/C1=C/c1sc(=S)n(-c2cccc(C(=O)O)c2)c1O,?,?,-22%,?,?,35µM*
CC(=O)c1cccc(NC(=O)Cn2c(=O)oc3cc(S(=O)(=O)N4CCCC4)ccc32)c1,?,-20%,32µM*!,2%,-2%,0%
CCC(C)NC(=O)c1cccc(OCc2c(C)noc2C)c1 (stereo unspecified),15%,0%,-1%,-3%,-32%[57.1 µM],9%
O=C(Nc1nc(-c2ccccn2)cs1)c1ccc([N+](=O)[O-])o1,22µM*,-19%,?,1%,?,35µM*
COc1ccc(-c2[nH]c(-c3ccccc3)nc2SCC(=O)NCc2ccco2)cc1OC,?,-24%,40µM*,-10%,-17%,?
CC12CCC=CC1C(c1ccc(F)c(/C=C/c3ccccc3)c1)N(Cc1ccccc1)C2=O (stereo unspecified),-10%,-14%,·,-11%,·,·
CCCNc1nc(Nc2ccc([N+](=O)[O-])cc2)nc(N2CCOCC2)n1,17%,11%,·,7%,·,·
O=C(O)/C(=C/c1ccc(Cl)c([N+](=O)[O-])c1)c1ccc(S(=O)(=O)N2CCCCC2)s1,?,89µM*,·,-4%,-15%,28µM*
Cc1cc(NC(=O)CSCC(=O)N(c2ccc(F)cc2)C(C(=O)NC2CCCCC2)c2ccc(O)c(O)c2)no1 (stereo unspecified),?,-19%,20µM*,-11%,0%,?
Cc1cc(-c2ccccc2)nc2c(Br)c(C(=O)O)nn12,11µM*,79µM*,·,?,?,7.9µM*
O=C(COc1ccc2ccccc2c1)NNC(=O)C(=O)Nc1ccccc1,?,-17%,40µM*,15%,-18%,-10%
O=C(NOC(=O)c1ccccc1F)c1ccc(OC(F)F)cc1,28%,-14%,-3%,0%,-6%,1%
COC(=O)c1c(C)sc(-c2c(-c3ccc4c(c3)OCCO4)[nH]c3[nH]c(=O)[nH]c(=O)c23)c1O,?,?,40µM*,-25%,·,·
Cc1nn(-c2ccccc2)c2c1cc1c(=O)[nH]c(=O)nc-1n2-c1cccc(C(F)(F)F)c1,?,-7%,-26%,15%,·,-14%
O=[N+]([O-])c1ccc(-c2ccc(/C=N/c3c(-c4ccco4)nc4ccccn34)o2)cc1,-18%,-8%,4%,9%,-7%,-16%
SMILES,POLI inh,POLK inh,POLB inh,FEN1 inh,WRN inhibitor,Pol eta inh
O=c1cc(-c2ccccc2O)oc2c(O)c(O)ccc12,·,0.89µM*,·,·,·,·
COc1cccc(/C=C/c2cnc3ccccc3n2)c1OC,21%,3%,·,1%,·,·
COc1ccc(S(=O)(=O)Nc2ccc(F)cc2)cc1N(C)S(=O)(=O)c1ccc(Cl)cc1,89µM*,-15%,-1%,-5%,-27%,-14%
COc1cccc(C2C3=C(N=c4s/c(=C\c5cccc(O)c5)c(=O)n42)c2ccccc2CC3)c1OC (stereo unspecified),7%,8%,19%,-11%,-9%,-14%
CN(C)c1ccc(/C=C/c2ccnc3c(-c4ccccc4)cccc23)cc1,-6%,-3%,·,-18%,·,·
CCSc1ncc(Cl)c(C(=O)N(Cc2ccc(N(C)C)cc2)C2CCS(=O)(=O)C2)n1 (stereo unspecified),5%,-13%,-11%,1%,-19%,-5%
CC(=O)OCC(NC(=O)C(COCc1ccccc1)NC(=O)OC(C)(C)C)C1OC(n2ccc(=O)[nH]c2=O)C(OC(C)=O)C1OC(C)=O (stereo unspecified),-2%,-2%,·,1%,·,·
CCCC1=Nc2cc(C(=O)NC(C)c3ccccc3)ccc2Sc2ccc(C)cc21 (stereo unspecified),89µM*,?,-14%,?,·,-10%
CN=c1scc(-c2ccccc2F)n1/N=C/c1ccc(O)c(O)c1O,?,?,1.4µM*,?,56µM*,?
Oc1ccc(/C=N/N=C/c2ccc(O)cc2)cc1,20%,-1%,0%,-16%,7%,-9%
COc1ccc2c3c(c(=O)oc2c1)C1O[C@](CCCCN2C(=O)c4ccccc4C2=O)(Cc2cc(OC)c(OC)cc21)O3,·,·,-25%[22.9 µM],·,·,·
N#C/C(=N\Nc1cccc([N+](=O)[O-])c1)C(=O)c1ccc(Br)cc1,?,-34%,5%,-28%,?,79µM*
COc1ccc(CCNC(=O)c2ccc3c(c2)N(Cc2ccccc2Cl)C(=O)c2ccccc2S3)cc1OC,18%,-12%[60.1 µM],-20%,2%,·,-23%
O=C(Nc1ccc(-c2nc3ncccc3o2)cc1)c1ccc(Br)o1,13%,1%,-3%,-1%,0%[57.1 µM],?
Cc1ccc(NC(=O)C2CCN(S(=O)(=O)c3cccc4nonc34)CC2)cc1C,-20%,-5%[60.1 µM],-11%,-3%,·,13%

# Screens deposited in PubChem BioAssay by National Center for Advancing Translational Sciences (NCATS).
